What all share (conditions): mRNA level, 48 h; actives raise or lower the signal
Read-out in test [1]: Lipoprotein lipase (LPL), LPL (gene 4023)
As to the kind of experiment: LTEA_HepaRG_LPL: Life Technologies and Expression Analysis (LTEA) Assay for Lipoprotein lipase (LPL) using HepaRG (AID 2283515). A digest of the protocol: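 Differentiated HepaRG cells, plated 48 h, then exposed 48 h in serum-free induction medium to 8 concentrations (top 100 uM, half-log steps) in 0.5% DMSO, duplicate. LPL mRNA measured by qRT-PCR, normalized to ACTB, GAPDH and POLR2A.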

Read-out in test [2]: MicroRNA 122 (MIR122), gene 406906
As to the kind of experiment: LTEA_HepaRG_MIR122: Life Technologies and Expression Analysis (LTEA) Assay for MicroRNA 122 (MIR122) using HepaRG (AID 2283516). Also: the transcript read is the microRNA miR-122. Summed up: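 Differentiated human HepaRG cells in serum-free induction medium exposed 48 h to 8 half-log concentrations from 100 uM in 0.5% DMSO, duplicate. MIR122 quantified by Fluidigm TaqMan qRT-PCR, normalised to ACTB, GAPDH, POLR2A; fold change fitted bidirectionally versus DMSO.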

Read-out in test [3]: matrix metalloproteinase-10 (MMP10), MMP10 (gene 4319)
As to the kind of experiment: LTEA_HepaRG_MMP10: Life Technologies and Expression Analysis (LTEA) Assay for matrix metalloproteinase-10 (MMP10) using HepaRG (AID 2283517). Summed up:
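Differentiated HepaRG cells in serum-free induction medium exposed 48 h in duplicate to 8-point half-log series up to 100 uM in 0.5% DMSO. mRNA quantified by qRT-PCR, normalised to ACTB, GAPDH, POLR2A; bidirectional fit versus DMSO.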

Read-out in another test: MYC, MYC (gene 4609)
As to the kind of experiment: LTEA_HepaRG_MYC: Life Technologies and Expression Analysis (LTEA) Assay for MYC using HepaRG (AID 2283518). A digest of the protocol:
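Differentiated human HepaRG cells, plated 48 h then switched to serum-free induction medium, were exposed in duplicate for 48 h to 8-point half-log series up to 100 uM in 0.5% DMSO. MYC mRNA measured by qRT-PCR, normalized to ACTB/GAPDH/POLR2A.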

Read-out in test [4]: matrix metalloproteinase-3 (MMP3), MMP3 (gene 4314)
Nature of the test: LTEA_HepaRG_MMP3: Life Technologies and Expression Analysis (LTEA) Assay for matrix metalloproteinase-3 (MMP3) using HepaRG (AID 2283519). Summed up:
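HepaRG cells (~100,000/well) in serum-free induction medium were dosed in duplicate for 48 h with an 8-point half-log series from 100 uM, 0.5% DMSO. MMP3 mRNA was quantified by Fluidigm TaqMan qRT-PCR, normalized to three housekeeping genes.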

Read-out in test [5]: Paternally Expressed 10 (PEG10), PEG10 (gene 23089)
As to the kind of experiment: LTEA_HepaRG_PEG10: Life Technologies and Expression Analysis (LTEA) Assay for Paternally Expressed 10 (PEG10) using HepaRG (AID 2283520). Summed up: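 Differentiated HepaRG cells exposed 48 h in serum-free induction medium to eight half-log concentrations topping at 100 uM, 0.5% DMSO, in duplicate. PEG10 mRNA quantified by TaqMan qRT-PCR, normalized to ACTB, GAPDH and POLR2A; bidirectional fit versus DMSO.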

Read-out in test [6]: Nuclear factor NF-kappa-B p105 subunit (Homo sapiens) (UniProt P19838)
Nature of the test: LTEA_HepaRG_NFKB1: Life Technologies and Expression Analysis (LTEA) Assay for Nuclear Factor Kappa B Subunit 1 (NFKB1) using HepaRG (AID 2283521).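 Also: TaqMan qRT-PCR transcript normalised to ACTB GAPDH and POLR2A housekeeping genes.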 A digest of the protocol: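 Differentiated human HepaRG cells in serum-free induction medium with 0.5% DMSO were exposed for 48 h to eight half-log concentrations, top 100 uM, in duplicate. NFKB1 mRNA measured by Fluidigm TaqMan qRT-PCR, normalised to ACTB, GAPDH and POLR2A; bidirectional fit versus DMSO.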

Read-out in test [7]: Protein phosphatase 2A (PPP2R4), PTPA (gene 5524)
As to the kind of experiment: LTEA_HepaRG_PPP2R4: Life Technologies and Expression Analysis (LTEA) Assay for Protein phosphatase 2A (PPP2R4) using HepaRG (AID 2283522). A digest of the protocol: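 Differentiated human HepaRG cells in serum-free induction medium were exposed 48 h to 8 concentrations (top 100 µM, half-log steps, duplicate) in 0.5% DMSO. PPP2R4 mRNA was measured by TaqMan qRT-PCR, normalised to ACTB, GAPDH and POLR2A, and fitted bidirectionally versus DMSO.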

Read-out in test [8]: Phosphatase and tensin (PTEN), PTEN (gene 5728)
Nature of the test: LTEA_HepaRG_PTEN: Life Technologies and Expression Analysis (LTEA) Assay for Phosphatase and tensin (PTEN) using HepaRG (AID 2283523). A digest of the protocol:
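HepaRG cells, 48 h after plating, exposed in duplicate for 48 h in serum-free induction medium to 8 half-log concentrations up to 100 uM (0.5% DMSO). PTEN mRNA by qRT-PCR, normalized to ACTB, GAPDH, POLR2A; bidirectional fit versus DMSO.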

Read-out in test [9]: solute carrier (SLC22A1), SLC22A1 (gene 6580)
As to the kind of experiment: LTEA_HepaRG_SLC22A1: Life Technologies and Expression Analysis (LTEA) Assay for solute carrier (SLC22A1) using HepaRG (AID 2283524). A digest of the protocol:
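Differentiated human HepaRG cells in serum-free induction medium, exposed 48 h in duplicate to 8-point half-log series from 100 µM top in 0.5% DMSO. SLC22A1 mRNA by TaqMan qRT-PCR normalized to ACTB, GAPDH, POLR2A; bidirectional fit versus DMSO.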

Read-out in test [10]: Pyruvate Dehydrogenase Kinase 4 (PDK4), PDK4 (gene 5166)
Nature of the test: LTEA_HepaRG_PDK4: Life Technologies and Expression Analysis (LTEA) Assay for Pyruvate Dehydrogenase Kinase 4 (PDK4) using HepaRG (AID 2283525). A digest of the protocol: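 HepaRG cells plated 48 h, then switched to serum-free induction medium and exposed in duplicate for 48 h to 8 half-log concentrations from 100 uM in 0.5% DMSO. PDK4 mRNA measured by qRT-PCR, normalized to ACTB, GAPDH and POLR2A; bidirectional fit versus DMSO.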

Read-out in test [11]: NAD(P)H dehydrogenase [quinone] 1 (NQO1), NQO1 (gene 1728)
Nature of the test: LTEA_HepaRG_NQO1: Life Technologies and Expression Analysis (LTEA) Assay for NAD(P)H dehydrogenase [quinone] 1 (NQO1) using HepaRG (AID 2283526). Summed up: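 Differentiated human HepaRG cells in serum-free induction medium, dosed in duplicate for 48 h at 8 half-log concentrations up to 100 uM in 0.5% DMSO. NQO1 mRNA by qRT-PCR normalized to ACTB, GAPDH, POLR2A; bidirectional fit versus DMSO baseline.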

Read-out in test [12]: Nuclear factor erythroid 2-related factor 2 (Homo sapiens) (UniProt Q16236)
Nature of the test: LTEA_HepaRG_NFE2L2: Life Technologies and Expression Analysis (LTEA) Assay for Nuclear factor erythroid 2-related factor 2 (NFE2L2) Transcription Factor using HepaRG (AID 2283527).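 Also: TaqMan qRT-PCR transcript level normalised to ACTB GAPDH and POLR2A housekeeping genes.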 A digest of the protocol: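 Differentiated human HepaRG cells, serum-free induction medium, exposed 48 h in duplicate to eight half-log concentrations up to 100 uM in 0.5% DMSO. NFE2L2 mRNA by Fluidigm TaqMan qRT-PCR, normalised to ACTB, GAPDH, POLR2A; bidirectional change versus DMSO.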

Read-out in test [13]: succinate dehydrogenase complex iron sulfur subunit B (SDHB), SDHB (gene 6390)
Nature of the test: LTEA_HepaRG_SDHB: Life Technologies and Expression Analysis (LTEA) Assay for succinate dehydrogenase complex iron sulfur subunit B (SDHB) using HepaRG (AID 2283528). Summed up: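 HepaRG cells (~100,000/well, plated 48 h) exposed in duplicate for 48 h in serum-free induction medium to 8-point half-log series from 100 uM in 0.5% DMSO; mRNA by qRT-PCR normalised to ACTB, GAPDH, POLR2A; bidirectional fit versus DMSO.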

Read-out in test [14]: Signal transducer and activator of transcription 3 (Homo sapiens) (UniProt P40763)
As to the kind of experiment: LTEA_HepaRG_STAT3: Life Technologies and Expression Analysis (LTEA) Assay for Signal transducer and activator of transcription (STAT3) using HepaRG (AID 2283529). Summed up:
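Differentiated HepaRG cells, serum-free induction medium, dosed 48 h in duplicate, 8 half-log concentrations from 100 uM in 0.5% DMSO. STAT3 mRNA by qRT-PCR, normalised to ACTB, GAPDH, POLR2A; bidirectional fit versus DMSO.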

Read-out in test [15]: solute carrier (SLCO1B1), SLCO1B1 (gene 10599)
Nature of the test: LTEA_HepaRG_SLCO1B1: Life Technologies and Expression Analysis (LTEA) Assay for solute carrier (SLCO1B1) using HepaRG (AID 2283530). A digest of the protocol: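 Differentiated human HepaRG cells, plated 48 h, switched to serum-free induction medium and exposed in duplicate for 48 h to 8 half-log concentrations (top 100 uM) in 0.5% DMSO. SLCO1B1 mRNA by TaqMan qRT-PCR, normalized to ACTB/GAPDH/POLR2A.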

Read-out in test [16]: sulfotransferase 2A1 (SULT2A1), SULT2A1 (gene 6822)
Nature of the test: LTEA_HepaRG_SULT2A1: Life Technologies and Expression Analysis (LTEA) Assay for sulfotransferase 2A1 (SULT2A1) using HepaRG (AID 2283531). Summed up: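 Differentiated human HepaRG cells in serum-free induction medium were exposed for 48 h to eight half-log concentrations (top 100 uM, 0.5% DMSO). SULT2A1 mRNA was measured by qRT-PCR, normalized to ACTB, GAPDH and POLR2A, and fitted bidirectionally against DMSO.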

Read-out in test [17]: Transforming Growth Factor (TGFA), TGFA (gene 7039)
As to the kind of experiment: LTEA_HepaRG_TGFA: Life Technologies and Expression Analysis (LTEA) Assay for Transforming Growth Factor (TGFA) using HepaRG (AID 2283532). Summed up: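 Differentiated HepaRG cells exposed 48 hours in serum-free induction medium, 0.5% DMSO vehicle, 8-point half-log series from 100 uM, in duplicate. TGFA mRNA by TaqMan qRT-PCR, normalised to ACTB, GAPDH, POLR2A; bidirectional fit versus DMSO.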

Read-out in test [18]: Transforming Growth Factor (TGFB1), TGFB1 (gene 7040)
Nature of the test: LTEA_HepaRG_TGFB1: Life Technologies and Expression Analysis (LTEA) Assay for Transforming Growth Factor (TGFB1) Transporter using HepaRG (AID 2283533). Summed up: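 Differentiated human HepaRG cells in serum-free induction medium were exposed in duplicate for 48 h to eight concentrations (top 100 uM, half-log steps, 0.5% DMSO). TGFB1 mRNA was quantified by qRT-PCR, normalized to ACTB, GAPDH, POLR2A, and fitted bidirectionally against DMSO.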

Read-out in another test: TIMP1, TIMP1 (gene 7076)
Nature of the test: LTEA_HepaRG_TIMP1: Life Technologies and Expression Analysis (LTEA) Assay for TIMP1 using HepaRG (AID 2283534).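 Also: TaqMan qRT-PCR signal normalized to ACTB GAPDH and POLR2A housekeeping genes.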 A digest of the protocol: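 Differentiated human HepaRG cells in serum-free induction medium were exposed 48 h to chemicals (8 half-log concentrations, top 100 uM, 0.5% DMSO). TIMP1 mRNA was quantified by TaqMan qRT-PCR, normalized to ACTB/GAPDH/POLR2A; bidirectional fit versus DMSO.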

For two compounds, outcome and AC50 results are on record in PubChem BioAssay (EPA / NIEHS).

As usually defined, the AC50 is the concentration giving half of the maximal activity seen.

“And” between values parts separate entries of the source, which are not always exact repeats. Equal values may be shown once. More than one record can exist for a structure, and the calls need not agree. The source made the active and inactive calls. The calls were made as follows: active = hit-call score of the fitted dose curve at least 0.9, where 1 is the maximum; inactive = score below 0.9.

Chain of Nuclear factor erythroid 2-related factor 2 (Homo sapiens) (Q16236 whole entry, looked up): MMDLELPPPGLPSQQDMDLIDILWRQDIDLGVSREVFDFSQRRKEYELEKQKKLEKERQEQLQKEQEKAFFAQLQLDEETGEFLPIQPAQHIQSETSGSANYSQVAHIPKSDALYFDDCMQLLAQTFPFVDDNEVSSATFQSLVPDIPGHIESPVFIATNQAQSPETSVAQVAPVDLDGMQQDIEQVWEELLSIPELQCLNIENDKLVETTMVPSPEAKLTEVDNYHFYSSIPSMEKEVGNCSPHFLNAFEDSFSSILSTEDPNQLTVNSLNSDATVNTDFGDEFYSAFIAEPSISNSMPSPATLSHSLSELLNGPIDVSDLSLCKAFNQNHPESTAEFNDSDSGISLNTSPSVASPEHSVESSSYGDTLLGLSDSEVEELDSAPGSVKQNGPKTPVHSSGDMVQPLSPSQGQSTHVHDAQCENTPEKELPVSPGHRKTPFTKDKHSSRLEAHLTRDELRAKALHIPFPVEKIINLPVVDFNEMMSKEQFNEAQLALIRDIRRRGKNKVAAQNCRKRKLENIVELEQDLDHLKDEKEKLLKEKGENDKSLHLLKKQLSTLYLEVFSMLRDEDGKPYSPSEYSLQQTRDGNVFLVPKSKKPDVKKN
Chain of Signal transducer and activator of transcription 3 (Homo sapiens) (P40763 whole entry, looked up): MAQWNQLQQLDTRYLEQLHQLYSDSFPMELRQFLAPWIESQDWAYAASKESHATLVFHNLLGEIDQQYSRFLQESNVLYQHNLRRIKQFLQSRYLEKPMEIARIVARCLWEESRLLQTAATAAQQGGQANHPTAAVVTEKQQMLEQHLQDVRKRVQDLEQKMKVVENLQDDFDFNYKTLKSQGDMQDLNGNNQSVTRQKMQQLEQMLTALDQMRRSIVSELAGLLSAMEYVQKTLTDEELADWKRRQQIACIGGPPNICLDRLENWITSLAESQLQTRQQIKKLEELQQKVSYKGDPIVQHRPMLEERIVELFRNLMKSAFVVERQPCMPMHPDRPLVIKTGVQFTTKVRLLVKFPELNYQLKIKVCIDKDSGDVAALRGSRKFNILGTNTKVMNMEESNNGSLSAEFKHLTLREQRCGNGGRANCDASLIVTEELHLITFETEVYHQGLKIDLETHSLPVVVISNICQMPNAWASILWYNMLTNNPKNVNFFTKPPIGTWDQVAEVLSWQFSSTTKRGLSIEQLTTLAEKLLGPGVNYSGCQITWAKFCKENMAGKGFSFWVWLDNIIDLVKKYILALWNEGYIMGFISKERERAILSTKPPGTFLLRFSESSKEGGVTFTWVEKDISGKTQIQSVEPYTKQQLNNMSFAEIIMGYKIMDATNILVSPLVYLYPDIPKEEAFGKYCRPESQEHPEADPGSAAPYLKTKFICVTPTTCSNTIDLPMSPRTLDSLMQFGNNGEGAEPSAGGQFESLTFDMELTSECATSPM
Chain of Nuclear factor NF-kappa-B p105 subunit (Homo sapiens) (P19838 whole entry, looked up): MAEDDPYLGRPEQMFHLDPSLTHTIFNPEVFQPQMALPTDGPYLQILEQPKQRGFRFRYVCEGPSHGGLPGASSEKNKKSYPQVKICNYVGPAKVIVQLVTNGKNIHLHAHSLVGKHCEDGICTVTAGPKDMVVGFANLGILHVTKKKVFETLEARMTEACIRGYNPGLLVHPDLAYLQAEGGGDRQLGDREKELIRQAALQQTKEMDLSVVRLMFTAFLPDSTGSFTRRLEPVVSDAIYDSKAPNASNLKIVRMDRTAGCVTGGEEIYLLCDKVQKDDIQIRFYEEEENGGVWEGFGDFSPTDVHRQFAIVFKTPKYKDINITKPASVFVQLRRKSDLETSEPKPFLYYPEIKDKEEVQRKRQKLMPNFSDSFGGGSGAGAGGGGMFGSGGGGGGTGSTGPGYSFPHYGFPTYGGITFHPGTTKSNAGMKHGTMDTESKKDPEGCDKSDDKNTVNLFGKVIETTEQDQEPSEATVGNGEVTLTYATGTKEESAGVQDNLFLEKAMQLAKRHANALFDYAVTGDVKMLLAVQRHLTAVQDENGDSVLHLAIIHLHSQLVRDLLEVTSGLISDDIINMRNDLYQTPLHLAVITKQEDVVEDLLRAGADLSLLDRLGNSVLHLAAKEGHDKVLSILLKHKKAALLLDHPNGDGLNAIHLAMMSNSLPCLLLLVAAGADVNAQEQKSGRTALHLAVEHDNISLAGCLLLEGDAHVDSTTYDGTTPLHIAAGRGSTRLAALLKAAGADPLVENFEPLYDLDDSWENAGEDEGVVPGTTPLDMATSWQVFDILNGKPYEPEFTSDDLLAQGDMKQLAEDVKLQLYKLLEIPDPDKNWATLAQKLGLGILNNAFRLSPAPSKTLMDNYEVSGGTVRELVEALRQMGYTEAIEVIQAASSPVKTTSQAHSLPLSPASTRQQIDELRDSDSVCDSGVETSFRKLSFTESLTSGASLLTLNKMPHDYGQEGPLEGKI

For the compound `CC(C)C1(C)N=C(c2nc3ccccc3cc2C(=O)O)NC1=O` (stereo not given), the outcome in test [1] is “inactive”; in [2] it was “inactive”; in test [3] it was “inactive”; in the test with MYC, MYC (gene 4609), “inactive”; in test [4], “inactive”; in test [5] it was “inactive”. Further, the compound was classed as inactive in test [6], in test [7], in test [8], in [9], in [10] and in [11]. Moreover, the compound was called inactive in test [12], in test [13], in [14], in [15], in [16] and in [17]. The outcome is “inactive” in test [18] and “inactive” in the test with TIMP1, TIMP1 (gene 7076).

With `C=CCC1=C(C)C(OC(=O)C2C(C=C(C)C)C2(C)C)CC1=O` (stereo not given), the outcome in [1] is “inactive”; in test [2] it was “inactive”; in [3] it was “inactive”; with MYC, MYC (gene 4609) it was “inactive”; in test [4] it was “inactive”; in [6] it was “inactive”. Further, the compound was classed as inactive in test [7], in test [8], in [10], in test [11], in test [12] and in test [13]. Also, the outcome in [14] is “inactive”; in [15], “inactive”; in [16], “inactive”; in test [17], “inactive”; in [18] it was “inactive”; with TIMP1, TIMP1 (gene 7076), “inactive”. The AC50 in test [2] was 90.8 µM (active) and 22.5 µM (active); in [5], 68.4 µM (active) and 79.7 µM (active) and 28.2 µM (active); in test [9], 86.3 µM (active) and 83.2 µM (active) and 50 µM (active); in test [10], 50 µM (active); in [13] it was 69.1 µM (active); in test [15] it was 87.3 µM (active) and 50 µM (active). Besides, the AC50 in test [16] was 86.7 µM (active).
